Values joined by “and” are separate entries in the source; they are usually repeats but may differ in a detail not shown here. Equal values may be shown once. In all, about 5,500 compounds went through this assay and about 2,000 (36%) were called active. Another 18% or so got no clear call; they are omitted. Cut-off read from the data, not from the text of the source: active = normalized growth mostly below about 0.91 (no sharp cut-off); inconclusive = no clear call, values can overlap the other calls; inactive = mostly above about 0.92. The list shows a part of the results.
Experiment: chemical genetic growth profiling, strain panel (AID 1159580);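 note: tested at 20 µM; growth read once vehicle control cultures reached saturation at 30 °C; 1 = growth at the plate median or of vehicle wells; lower values mean less growth of the strain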
Conditions: S. cerevisiae deletion strains, growth OD

Measured: normalized growth

Oc1cccc(O)c1
inactive: locus YAL013W, strain DEP1, stronger effect = lower value 1.01 | locus YAL021C, strain ccr4, stronger effect = lower value 0.951 | locus YAL026C, strain drs2, stronger effect = lower value 0.966 | locus YAL030W, strain snc1, stronger effect = lower value 0.981 | locus YBL061C, strain skt5, stronger effect = lower value 0.981 | locus YBR009C, strain hhf1, stronger effect = lower value 0.981 | locus YBR021W, strain FUR4, stronger effect = lower value 1.02 | locus YBR023C, strain chs3, stronger effect = lower value 0.975 | locus YBR171W, strain sec66, stronger effect = lower value 0.983 | locus YBR229C, strain ROT2, stronger effect = lower value 1.01 | locus YBR231C, strain swc5, stronger effect = lower value 0.99 | locus YBR279W, strain paf1, stronger effect = lower value 1 | locus YCL011C, strain gbp2, stronger effect = lower value 0.938 | locus YCL016C, strain dcc1, stronger effect = lower value 0.956 | locus YCL029C, strain bik1, stronger effect = lower value 0.987 | locus YCL061C, strain MRC1, stronger effect = lower value 0.95 | locus YCL069W, strain vba3, stronger effect = lower value 0.978 | locus YCR088W, strain abp1, stronger effect = lower value 0.981 | locus YDL005C, strain med2, stronger effect = lower value 0.977 | locus YDL035C, strain GPR1, stronger effect = lower value 1.01 | locus YDL040C, strain nat1, stronger effect = lower value 0.99 | locus YDL074C, strain BRE1, stronger effect = lower value 1.01 | locus YDL101C, strain DUN1, stronger effect = lower value 1 | locus YDL134C, strain PPH21, stronger effect = lower value 0.999 | locus YDL185W, strain tfp1, stronger effect = lower value 0.974 | locus YDL192W, strain arf1, stronger effect = lower value 0.987 | locus YDR001C, strain nth1, stronger effect = lower value 0.957 | locus YDR069C, strain doa4, stronger effect = lower value 0.976 | locus YDR101C, strain arx1, stronger effect = lower value 0.981 | locus YDR137W, strain rgp1, stronger effect = lower value 0.942 | locus YDR150W, strain NUM1, stronger effect = lower value 1.01 | locus YDR159W, strain sac3, stronger effect = lower value 0.953 | locus YDR162C, strain NBP2, stronger effect = lower value 1 | locus YDR195W, strain ref2 0.993 | locus YDR297W, strain sur2, stronger effect = lower value 0.989 | locus YDR318W, strain mcm21, stronger effect = lower value 0.985 | locus YDR334W, strain swr1, stronger effect = lower value 0.969 | locus YDR335W, strain msn5, stronger effect = lower value 0.983 | locus YDR388W, stronger effect = lower value 0.986 | locus YDR392W, strain spt3, stronger effect = lower value 0.872 | locus YDR502C, strain sam2, stronger effect = lower value 0.984 | locus YEL003W, strain gim4, stronger effect = lower value 0.985 | locus YEL037C, strain rad23, stronger effect = lower value 0.977 | locus YEL061C, strain CIN8 (second series), stronger effect = lower value 0.972 | locus YEL061C, strain CIN8, stronger effect = lower value 1 | locus YER015W, strain faa2, stronger effect = lower value 0.981 | locus YER016W, strain bim1, stronger effect = lower value 0.982 | locus YER110C, stronger effect = lower value 0.984 | locus YER111C, strain swi4, stronger effect = lower value 0.981 | locus YER155C, strain BEM2 (second series), stronger effect = lower value 0.973 | locus YER155C, strain BEM2, stronger effect = lower value 1 | locus YER167W, strain BCK2, stronger effect = lower value 1.01 | locus YFR010W, strain ubp6, stronger effect = lower value 0.966 | locus YGL078C, strain dbp3, stronger effect = lower value 0.987 | locus YGL086W, strain mad1, stronger effect = lower value 0.994 | locus YGL167C, strain pmr1, stronger effect = lower value 0.984 | locus YGL173C, strain kem1, stronger effect = lower value 0.996 | locus YGL227W, strain vid30, stronger effect = lower value 0.981 | locus YGL240W, strain doc1, stronger effect = lower value 1.01 | locus YGL248W, strain PDE1, stronger effect = lower value 1.01 | locus YGL253W, strain hxk2, stronger effect = lower value 0.962 | locus YGR135W, strain pre9, stronger effect = lower value 0.986 | locus YGR252W, strain gcn5, stronger effect = lower value 0.974 | locus YHR013C, strain ard1, stronger effect = lower value 0.947 | locus YHR027C, strain rpn1, stronger effect = lower value 0.985 | locus YHR030C, strain SLT2, stronger effect = lower value 1.01 and 1.03 | locus YHR079C, strain IRE1 (second series), stronger effect = lower value 0.987 | locus YHR079C, strain IRE1, stronger effect = lower value 1.05 | locus YHR094C, strain hxt1, stronger effect = lower value 0.993 | locus YHR129C, strain ARP1, stronger effect = lower value 1.02 | locus YHR142W, strain chs7, stronger effect = lower value 0.954 | locus YHR200W, strain rpn10, stronger effect = lower value 0.987 | locus YIL066C, strain RNR3, stronger effect = lower value 0.999 | locus YIL073C, strain SPO22, stronger effect = lower value 0.993 | locus YIL125W, strain kgd1, stronger effect = lower value 0.986 | locus YIR030C, strain dcg1, stronger effect = lower value 0.991 | locus YJL092W, strain hpr5, stronger effect = lower value 0.963 | locus YJL095W, strain BCK1 (second series), stronger effect = lower value 0.987 | locus YJL095W, strain BCK1, stronger effect = lower value 1.02 and 0.997 | locus YJL115W, strain asf1, stronger effect = lower value 0.978 | locus YJL129C, strain trk1, stronger effect = lower value 0.974 | locus YJL134W, strain LCB3, stronger effect = lower value 1.01 | locus YJL154C, strain vps35, stronger effect = lower value 0.977 | locus YJL164C, strain tpk1, stronger effect = lower value 0.947 | locus YJL166W, strain qcr8, stronger effect = lower value 1 | locus YJL168C, strain set2, stronger effect = lower value 0.988 | locus YJL187C, strain SWE1 (second series), stronger effect = lower value 1.01 | locus YJL187C, strain SWE1, stronger effect = lower value 0.989 | locus YJR043C, strain POL32, stronger effect = lower value 1.01

Reference: PubChem BioAssay AID1159580 (chemical genetic matrix, 2015)
